# Laboratory results reported in PubChem BioAssay AID2685 (National Center for Advancing Translational Sciences (NCATS), 2010).
# About 2,100 (0.66%) of roughly 320,000 compounds were called active. About 53% were inconclusive and are not listed. Calls follow the shape of the dose curve; as a rule, active = well fitted inhibition curve with a large enough effect in the signal ratio, with a control signal flat (not every such curve was filed as active); inconclusive = small, poorly fitted or top-dose-only effect, or effect the other way, or a change in a side signal; inactive = flat fitted curve, though single readings scatter; the % refers to the signal ratio. The full list was thinned out, with actives kept by preference.
# Experiment: qHTS Assay for Lipid Storage Modulators in Drosophila S3 Cells;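 as to cell number change: cells counted by Cell Tracker Red CMTPX staining in the red channel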
# Details: BODIPY lipid droplet fluorescence, 18-24 h, cells fed with added oleic acid; cell number change: measured here: cell count max response; series mostly up to 46.1 µM
# In short: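 Drosophila S3 cells loaded with oleic acid (400 uM, as added) and compounds at several concentrations; lipid droplets imaged by 488-nm laser-scanning cytometry, 500–530 nm intensity and object ratio to cell channel. Percent activity normalized to 20 uM Triacsin C.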
# Potency is read from the fitted curve at half-maximal effect.
SMILES,Potency,cell number change [%]
CCN(CC)c1ccc(C=C2C(=O)OC(c3ccccc3)OC2=O)cc1 (stereo not given),inactive,18.7
CCCn1c(O)c(N=NC(=O)CNC(=O)c2cccnc2)c2ccccc21,inactive,6.42
Cn1c(=O)c2c(nc(NCCCO)n2C/C=C/c2ccccc2)n(C)c1=O,9.2 µM (active),-27.3
COc1cc(/C=N/NC(=O)c2ccc(CN3c4cccc5cccc(c45)S3(=O)=O)cc2)cc(OC)c1O,inactive,-26.4
CCOC(=O)C1=C(C)NC(=O)NC1C (stereo not given),5.17 µM (active),-10.2
CCOC(=O)[C@H]1[C@H]2COc3ccc(OC)cc3[C@@H]2N2C(=O)c3cc(F)c(F)cc3NC(=O)[C@@]12C,inactive,10.2
Cc1ccccc1NC(=O)c1ccccn1,inactive,–
CC(CNC(=O)CN1C(=O)c2cccnc2Oc2ccc(Cl)cc21)c1ccccc1 (stereo not given),20.6 µM (active),-20.3
CN(C(=O)CSc1nnc(-c2ccc(C(C)(C)C)cc2)n1C)C1CCS(=O)(=O)C1 (stereo not given),10.3 µM (active),3.86
COc1ccc(C2CC(=O)N(CC(=O)NCC3CCCO3)c3ccccc3S2)cc1 (stereo not given),inactive,0.213
O=C(CN1CCCCC1)Nc1cccc(Br)c1,23.1 µM (active),-14.8
COc1ccc(/C=N/S(=O)(=O)c2ccc(C)cc2)cc1,inactive,–
Cc1ccc(SCC(=O)OCc2csc(CC(=O)Nc3ccccc3C)n2)cc1C,inactive,-3.61
CCc1ccc(-c2cc(C)no2)cc1S(=O)(=O)N1CCN(c2ccccc2OC)CC1,inactive,23.3
C/C(CCc1ccco1)=N/NC(=O)CCC(=O)Nc1cccc(Cl)c1,inactive,0.649
CC[n+]1c(/C=C/N(C)c2ccccc2)oc2ccc(F)cc21,25.9 µM (active),6.99
Cc1ccccc1NC(=O)CSc1ccc(-c2ccco2)nn1,inactive,-9.57
COc1ccc(CC(NC(C)=O)C(=O)NC2CCN(C(=O)c3cccc(Cl)c3)CC2)cc1OC (stereo not given),inactive,-1.21
CCCCC1CCC(C(=O)N(C)CC(=O)Nc2cccc(OC)c2)CC1 (stereo not given),inactive,-0.846
CCOc1cc(/C=N/NC(=O)c2ccccn2)ccc1OC(=O)c1ccc(F)cc1,inactive,5.41
CC(C(=O)Nc1ccc2nccnc2c1)N1C(=O)C2C3C=CC(C3)C2C1=O (stereo not given),inactive,0.122
Cc1cccc(NC(=O)CSc2nnnn2C)n1,inactive,-5.08
CC(=O)N(Cc1ccco1)C1(C(=O)NC2CCCCC2)CCCCC1,inactive,-0.0608

SMILES,Potency,cell number change [%]
CC1=NN(C(=O)Cc2ccc([N+](=O)[O-])cc2)C(O)(C(F)(F)C(F)(F)F)C1 (stereo not given),inactive,24
COc1ccc(-c2cc(C)no2)cc1S(=O)(=O)N(C)c1ccc(C)cc1,inactive,-26.4
Fc1ccc(-c2ccc(/C=N/n3cnnc3)o2)cc1,10.3 µM (active),-15.7
CN(CCCNC(=O)CSc1cc(=O)n(C)c2ccc(Cl)cc12)Cc1ccccc1,inactive,-6.41
Clc1ccc2c(N/N=C/c3cccnc3)ccnc2c1,inactive,–
CCN(CC)CCn1c(=N)n(CCO)c2ccccc21,3.26 µM (active),-11.1
COC(=O)c1ccc(C(=O)OCCCc2nc3ccc(N)cc3[nH]2)cc1,inactive,2.42
CC(C)(C)c1cc(OS(C)(=O)=O)ccc1O,inactive,-0.646
O=C(Cc1ccccc1)NNC(=O)c1ccc(NC(=O)c2ccccc2)cc1,inactive,27.8
COc1ccc(/C=C(\NC(=O)c2ccc(OC)cc2)C(=O)Nc2ccc(C(=O)O)cc2)cc1,inactive,11.1
Cc1c(C(=O)NCC2COc3ccccc3O2)oc2ccc(S(=O)(=O)N3CC(C)CC(C)C3)cc12 (stereo not given),inactive,0.959
Cc1cc([N+](=O)[O-])ccc1NCc1ccccc1[N+](=O)[O-],inactive,7.15
COc1ccc(N(C(=O)CNC(=O)c2cccs2)C(C(=O)NC2CCCC2)c2cccnc2)cc1 (stereo not given),inactive,3.7
Cc1c(C(=O)NCCSCc2ccccc2)cccc1[N+](=O)[O-],inactive,-1.45
Cc1ccccc1NC(=O)CN(C)S(=O)(=O)c1ccc2c(c1)n(C)c(=O)c(=O)n2C,18.4 µM (active),13.4
CCCCc1ccc(NC(=S)NCCO)cc1,inactive,–
COc1ccc(CC(=O)N(C)Cc2ccc(Cl)cc2)cc1S(=O)(=O)N1CCOCC1,inactive,–
CCOc1c(N2CC(C)OC(C)C2)c(=O)c1=O (stereo not given),inactive,-16.5
O=C(CCCCCn1c(=S)[nH]c2ccc(N3CCOCC3)cc2c1=O)NCCc1ccccc1,inactive,-6.4
Cc1ccc(Nc2cc(C)nc3ncnn23)c(Cl)c1,inactive,1.99
CCOC(=O)c1cc(C)nc(Sc2ccc(C)cc2)c1C#N,inactive,3.68
Cn1cnc(S(=O)(=O)N2CCN(c3cccc(C(F)(F)F)c3)CC2)c1,inactive,3.98
